Measurements: PMC5540273 (PLoS ONE, 2017)

system: CSNK1A1L; conditions: concentration: 1 μM, replicates: in singlicate; n = 1
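Further: KINOMEscan kinase panel screen.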

| Compound | %Inh [%] |
| --- | --- |
| CN(c1ccc(NC(=O)Nc2cc(C(F)(F)F)ccc2F)cc1)c1ccnc(Nc2ccc(S(N)(=O)=O)cc2)n1 [GW809893] | 9 |
| Cc1cccc(NC(=O)Nc2ccc(Oc3ncnc4ccn(C)c34)cc2)c1 | 0 |
| Cl.c1ccc(-c2ccc3c(Nc4ccc5[nH]ccc5c4)ccnc3c2)nc1 [GW440138] | 0 |
| CN1CCN(CCCNc2nccc(-c3c(-c4ccc(F)cc4)nn4cc(C(F)(F)F)ccc34)n2)CC1 [GW621581] | 12 |
| C[C@@H](Oc1cc(-n2cnc3cc(-c4ccnc(NCCS(C)(=O)=O)c4)ccc32)sc1C(N)=O)c1ccccc1Cl [GSK907232] | 22 |
| Cc1cccc(Nc2nc(N[C@H]3CCNC3)ncc2C(N)=O)c1.Cl [GSK2197149] | 78 |
| CCc1ccc(-c2ccc3c(c2)-c2c(cnn2C)S(=O)(=O)N3C)cc1 | 0 |
| COc1cc(Nc2ncc3c(C)nc(-c4cc5ccccc5[nH]4)n3n2)cc(OC)c1OC [GW869516] | 0 |
| Cc1ccc(S(=O)(=O)Nc2ccc(Nc3nccc(Nc4cccc5[nH]ncc45)n3)cc2)cc1 [GSK581271] | 5 |
| COc1ccc(Nc2nccc(NCCNC(=O)c3cc4ccccc4s3)n2)cc1 [GSK1379896] | 0 |
| CN1CCN(Cc2cccc(-c3ccc4c(Nc5ccc(Oc6ccccc6)cc5)ccnc4c3)c2)CC1 [GW578342] | 0 |
| COc1ccc(Nc2nccc(N3CCC(NC(=O)Nc4cccc(OC)c4)C3)n2)cc1 (stereo not drawn) [GSK1379742] | 19 |
| O=C(Nc1n[nH]c2cc(-c3ccoc3)ccc12)C1CC1 [SB-738481] | 5 |
| Nc1ncnc2c1nc(-c1ccccc1)n2-c1ccccc1 [SKF-97293] | 0 |
| COc1ccc(CNC(=O)NC2CCN(c3ccnc(Nc4ccc(F)cc4)n3)CC2)cc1 [GSK1379788] | 9 |
| Cc1occc1-c1ncc(OC[C@@H](N)Cc2c[nH]c3ccccc23)cc1-c1ccc2[nH]nc(C)c2c1.O=C(O)C(F)(F)F [GSK682037] | 97.3 |
| c1ccc(-c2n[nH]cc2Nc2ccnc3ccccc23)nc1 [GW694077] | 20 |
| O=C(Nc1cccc(-c2nn3ncccc3c2-c2ccnc(Nc3ccccc3)n2)c1)c1c(F)cccc1F [GSK198271] | 2 |
| Nc1n[nH]c2cnc(-c3ccccc3)cc12 [SB-642124] | 8 |
| CC(=O)Nc1nc2cnc(Nc3cc(NC(=O)c4cccc(C5(C#N)CC5)c4Cl)ccc3C)nc2s1 | 23 |
| O=C(Nc1n[nH]c2nc(-c3ccc(O)cc3)ccc12)C1CC1 [SB-710363] | 10 |
| Cn1cc(-c2[nH]c3cc(NC(=O)[C@H](N)C4CCCCC4)cc4c3c2C=NNC4=O)cn1 | 3 |
| O=C(Nc1cccc(-c2nn3ccccc3c2-c2ccnc(Nc3cccc(F)c3)n2)c1)c1c(F)ccc(F)c1Cl [GSK357952] | 7 |
| O=C(Nc1ccccc1F)NC1CCN(c2ccnc(Nc3ccc(F)cc3)n2)CC1 [GSK1379800] | 27 |
| CSc1cccc2c(-c3ccncn3)c(-c3ccc(F)cc3)nn12 [GW514786] | 21 |
| COc1ccc(-c2coc3ccc(-c4nnc(SCc5ccc(OC)c(C(F)(F)F)c5)o4)cc23)cc1 | 0 |

system: CSNK1A1; conditions: concentration: 1 μM, replicates: in singlicate; n = 1

| Compound | %Inh [%] |
| --- | --- |
| CN(C)S(=O)(=O)c1cc(-c2ccc3nccc(-c4cccc(S(N)(=O)=O)c4)c3c2)cnc1N [GSK1669921] | 49 |
| CCS(=O)(=O)c1ccc(OC)c(Nc2nccc(-c3c(-c4cccc(NC(=O)c5c(F)cccc5F)c4)nn4ncccc34)n2)c1 [GSK326180] | 0 |
| COc1cc(Nc2nccc(N3CCC(NC(=O)c4cc5ccccc5s4)C3)n2)cc(OC)c1OC (stereo not drawn) [GSK1379760] | 41 |
| Cc1ccc(F)c(C(=O)Nc2cccc(-c3nn4ccccc4c3-c3ccnc(Nc4cccc(F)c4)n3)c2)c1F [GSK361061] | 41 |
| Clc1ccc(-c2nn3ncccc3c2-c2ccnc(Nc3ccc4c(c3)OCCO4)n2)cc1 [GW829116] | 77 |
| CCCCc1nn2ncccc2c1-c1ccnc(Nc2ccc(N3CCN(C)CC3)cc2)n1 [GW684941] | 93.1 |
| CCn1c(-c2nonc2N)nc2c(C#CC(C)(C)O)ncc(OCCCCN)c21.O=C(O)C(F)(F)F.O=C(O)C(F)(F)F [GSK507274] | 19 |
| O=C(NC1CCN(c2ccnc(Nc3ccc(F)cc3)n2)C1)c1cc2ccccc2s1 (stereo not drawn) [GSK1379716] | 0 |
| COc1cc2c(cc1OCCN1CCNCC1)ncc1c3ccc(C#N)cc3[nH]c21 | 40 |
| COc1cc(Nc2nccc(N3CCC(NC(=O)Nc4cccc(C(C)=O)c4)C3)n2)cc(OC)c1OC (stereo not drawn) [GSK1379753] | 0 |
| O=C(Nc1cccc(-c2nn3ccccc3c2-c2ccnc(Nc3cccc(C(F)(F)F)c3)n2)c1)c1c(F)cccc1F [GSK292658] | 16 |
| CN(c1ccc(NC(=O)Nc2cc(C(F)(F)F)ccc2F)cc1)c1ccnc(Nc2ccc(S(N)(=O)=O)cc2)n1 [GW809893] | 15 |
| Cc1cccc(NC(=O)Nc2ccc(Oc3ncnc4ccn(C)c34)cc2)c1 | 0 |
| Cl.c1ccc(-c2ccc3c(Nc4ccc5[nH]ccc5c4)ccnc3c2)nc1 [GW440138] | 0 |
| CN1CCN(CCCNc2nccc(-c3c(-c4ccc(F)cc4)nn4cc(C(F)(F)F)ccc34)n2)CC1 [GW621581] | 83 |
| C[C@@H](Oc1cc(-n2cnc3cc(-c4ccnc(NCCS(C)(=O)=O)c4)ccc32)sc1C(N)=O)c1ccccc1Cl [GSK907232] | 0 |
| Cc1cccc(Nc2nc(N[C@H]3CCNC3)ncc2C(N)=O)c1.Cl [GSK2197149] | 75 |
| CCc1ccc(-c2ccc3c(c2)-c2c(cnn2C)S(=O)(=O)N3C)cc1 | 0 |
| COc1cc(Nc2ncc3c(C)nc(-c4cc5ccccc5[nH]4)n3n2)cc(OC)c1OC [GW869516] | 30 |

| Compound | %Inh [%] |
| --- | --- |
| Cc1ccc(S(=O)(=O)Nc2ccc(Nc3nccc(Nc4cccc5[nH]ncc45)n3)cc2)cc1 [GSK581271] | 0 |
| COc1ccc(Nc2nccc(NCCNC(=O)c3cc4ccccc4s3)n2)cc1 [GSK1379896] | 0 |
| CN1CCN(Cc2cccc(-c3ccc4c(Nc5ccc(Oc6ccccc6)cc5)ccnc4c3)c2)CC1 [GW578342] | 0 |
| COc1ccc(Nc2nccc(N3CCC(NC(=O)Nc4cccc(OC)c4)C3)n2)cc1 (stereo not drawn) [GSK1379742] | 0 |
| O=C(Nc1n[nH]c2cc(-c3ccoc3)ccc12)C1CC1 [SB-738481] | 0 |
| Nc1ncnc2c1nc(-c1ccccc1)n2-c1ccccc1 [SKF-97293] | 0 |
| COc1ccc(CNC(=O)NC2CCN(c3ccnc(Nc4ccc(F)cc4)n3)CC2)cc1 [GSK1379788] | 0 |
| Cc1occc1-c1ncc(OC[C@@H](N)Cc2c[nH]c3ccccc23)cc1-c1ccc2[nH]nc(C)c2c1.O=C(O)C(F)(F)F [GSK682037] | 97 |
| c1ccc(-c2n[nH]cc2Nc2ccnc3ccccc23)nc1 [GW694077] | 40 |
| O=C(Nc1cccc(-c2nn3ncccc3c2-c2ccnc(Nc3ccccc3)n2)c1)c1c(F)cccc1F [GSK198271] | 0 |
| Nc1n[nH]c2cnc(-c3ccccc3)cc12 [SB-642124] | 0 |
| CC(=O)Nc1nc2cnc(Nc3cc(NC(=O)c4cccc(C5(C#N)CC5)c4Cl)ccc3C)nc2s1 | 0 |
| O=C(Nc1n[nH]c2nc(-c3ccc(O)cc3)ccc12)C1CC1 [SB-710363] | 0 |
| Cn1cc(-c2[nH]c3cc(NC(=O)[C@H](N)C4CCCCC4)cc4c3c2C=NNC4=O)cn1 | 24 |
| O=C(Nc1cccc(-c2nn3ccccc3c2-c2ccnc(Nc3cccc(F)c3)n2)c1)c1c(F)ccc(F)c1Cl [GSK357952] | 2 |
| O=C(Nc1ccccc1F)NC1CCN(c2ccnc(Nc3ccc(F)cc3)n2)CC1 [GSK1379800] | 0 |
| CSc1cccc2c(-c3ccncn3)c(-c3ccc(F)cc3)nn12 [GW514786] | 61 |
| COc1ccc(-c2coc3ccc(-c4nnc(SCc5ccc(OC)c(C(F)(F)F)c5)o4)cc23)cc1 | 0 |
